phage Ecoli inh = growth loss of phage-infected E. coli, primary screen, RecBCD inhibitor project, absorbance, with phage, HTS. inhibition, % at 11.9 µM. 360,000 tested, 0.26% active; in the data active = inhibition above about 11%
E coli growth-1 = E. coli V3065 growth inhibition, primary screen, counter-screen for AddAB inhibitor project, absorbance, OD600. 18 h. 330,000 tested, 0.27% active. inhibition, % at 11.9 µM;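 active = inhibition above the campaign's mean inhibition across all tested compounds plus 3 SD, cut at about 9.9% in these data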;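 also: uninfected addAB+ strain grown without phage in ampicillin broth; 0% = DMSO wells and 100% = ciprofloxacin 0.95 µg/ml wells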
Tat transport = E. coli Tat export inhibitors, primary screen, MC4100, TorA-mCherry reporter, fluorescence, single point | 340,000 tested, 0.036% active | inhibition, % at 10 µM | AID 488895, 2010;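 active = mean replicate inhibition at least 50% and at least half of replicates individually reaching 50%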;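 also: exported cargo escapes ClpAP degradation while cytoplasmic cargo is degraded and loses fluorescence; 0% = median of neutral control wells and 100% = median of NaSCN control wells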
E coli growth-2 = E. coli growth inhibition, primary screen, OD600. OD600 absorbance (concentration not given with the values). Escherichia coli growth, 23 h; stronger effect = lower value. 330,000 tested, 0.21% active. AID 1053175, 2014;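 active = OD600 absorbance below the run mean of sample wells minus 3.6 SD, in any replicate, cut at about 0.56 in these data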
AddAB inh = growth inhibition of E. coli expressing H. pylori AddAB, primary screen, AddAB inhibitor project, absorbance | inhibition, % at 11.9 µM | 330,000 tested, 0.29% active; in the data active = inhibition above about 12%;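 also: 0% = vehicle wells of infected cells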
AddAB confirm = growth loss of phage-infected E. coli expressing H. pylori AddAB, confirmation, AddAB inhibitor project, absorbance, E. coli V3065, T4 phage, triplicate. 880 tested, 64% active. shares compounds with AddAB inh. OD; T4 phage with gene 2 nonsense mutations. inhibition, % at 11.9 µM;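 active = mean inhibition above a set limit taken from the earlier primary screen, cut at about 13% in these data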;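 also: higher means less bacterial growth since AddAB block lets phage replicate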
RecBCD counter = growth loss of RecBCD+ E. coli with mutant T4 phage, counter-screen for AddAB inhibitor project, absorbance, V66 E. coli; shares compounds with AddAB inh; OD growth; inhibition, % at 11.9 µM; 880 tested, 73% active;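 active = mean inhibition above the mean of solvent-only control wells plus 3 SD, cut at about 4% in these data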;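 also: optical density read after an 18 h incubation at 37 °C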
Bact viability = bacterial viability inhibition counter-screen, confirmation, counter-screen for AddAB inhibitor project, absorbance; shares compounds with AddAB inh; absorbance (AddAB counterscreen); inhibition, % at 11.9 µM; 880 tested, 35% active; AID 488956, 2010; in the data active = inhibition above about 25%
RecBCD conf = growth loss of phage-infected RecBCD+ E. coli, confirmation, RecBCD inhibitor project, absorbance, E. coli V66, T4 gene 2 phage; shares compounds with phage Ecoli inh; E. coli V66 + T4 2- phage, growth OD; inhibition, % at 11.9 µM; 890 tested, 45% active; AID 651982, 2013;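 active = mean inhibition over triplicates exceeding the hit threshold derived in the original primary screen, cut at about 11% in these data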
Ecoli viability = E. coli viability inhibition, counter-screen for RecBCD inhibitor project, absorbance, high throughput; inhibition, % at 11.9 µM; shares compounds with phage Ecoli inh; 890 tested, 29% active; absorbance (OD) growth; AID 651983, 2013; in the data active = inhibition above about 20%;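 also: E. coli strain V66 grown with compound alone and no phage infection; 0% = bacteria with DMSO vehicle only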
AddAB counter = growth loss of phage-infected AddAB-carrying E. coli, confirmation, counter-screen for RecBCD inhibitor project, absorbance, E. coli V3065, T4 phage. E. coli expressing H. pylori AddAB + T4 phage, OD growth; gene 2 mutant T4, recBCD-deleted host. shares compounds with phage Ecoli inh. 890 tested, 45% active. inhibition, % at 11.9 µM;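 active = mean inhibition above the solvent-only control wells' mean plus 3 SD, cut at about 22% in these data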;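 also: higher means less bacterial growth from phage killing when AddAB is blocked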
Active calls of the source: *; i = inactive; · = not tested or not shown. This is a sample that favours compounds with a hit; in the whole collection about 0.5% have one here.

SMILES | phage Ecoli inh | E coli growth-1 | Tat transport | E coli growth-2 | AddAB inh | others
CCC(C)NC(=O)CCC(=O)OC1O[C@H]2OC3(C)CC[C@H]4[C@H](C)CCC(C1C)C24OO3 (stereo partly drawn) | 9 | · | 6 | 0.5* | ·
CC(=O)OC1CC[C@@]2(C)C(=CCC3C2CC[C@]2(C)C(=O)CCC32)C1 (stereo partly drawn) | · | · | · | 0.67 | ·
Nc1cc(Cl)c2nonc2c1[N+](=O)[O-] | 7 | 7 | -21 | 0.44* | 6
Cc1cc(O)c2c(c1)C(=O)C13C(=C2O)C(=O)[C@H]2[C@@H](O)[C@@H]1[C@H]1[C@H](O)[C@@H]3C(=O)C3=C(O)c4c(O)cc(C)cc4C(=O)C312 (stereo partly drawn) | · | 76* | 130* | 0.067* | 60* | AddAB confirm=36*;RecBCD counter=32*;Bact viability=43*
CC1CCCN(c2ccc(C(=O)N3CCC4(CC3)OCCO4)cc2[N+](=O)[O-])C1 (stereo not drawn) | -1 | -2 | 12 | · | 1
Cc1ccc(C(=O)NC(=CCl)P(=O)(c2ccccc2)c2ccccc2)cc1 | · | · | · | 0.71 | ·
COc1ccc(N2C(=O)NC(=O)/C(=C\c3ccc([N+](=O)[O-])s3)C2=O)cc1 | 3 | 2 | -7 | 0.47* | 2
Oc1ccc(Cl)c(Cl)c1Cl | 3 | -1 | -3 | 0.52* | 0
COc1cc(CNCCc2ccc3c(c2)OCO3)ccc1O | 5 | 2 | -12 | 0.66 | 5
O=C(c1ccc(N2CCCCC2)c([N+](=O)[O-])c1)N1CCC2(CC1)OCCO2 | 2 | 0 | 4 | 0.52* | 5
CCCCCCCCC(=O)NCc1ccc(O)c(OC)c1 | 1 | 100* | 5 | 0.69 | 98* | AddAB confirm=0;RecBCD counter=0;Bact viability=-3
CC(C)CC(NC(=O)C1CCCN1C(=O)C(N)Cc1ccc(O)cc1)C(=O)NCC(N)=O (stereo not drawn) | · | · | · | 0.71 | ·
c1ccc2c(c1)[IH]c1ccccc1-2 | 101* | · | 7 | · | ·
COC1=CC(=O)OC(C=Cc2ccccc2)C1 (stereo not drawn) | · | · | · | 0.7 | ·
COC(=O)C1=C(c2ccc(OC)c(OC)c2)CC2CCC1N2C(=O)NC1CC1 (stereo not drawn) | · | · | · | 0.72 | ·
COC(=O)C1=C(c2ccc(-c3ccccc3)c(F)c2)CC2CCC1N2C(=O)NCc1ccco1 (stereo not drawn) | · | · | · | 0.67 | ·
C[C@@H]1CC[C@H]2[C@@H](C)C(=O)O[C@@H]3O[C@@]4(C)CC[C@@H]1[C@]32OO4 | 2 | -1 | 6 | 0.45* | 4
Cc1nn(Cc2ccccc2)c(C)c1C(=O)NCc1ccccc1 | 1 | 1 | 55* | 0.68 | 2
COC(=O)C1=C(c2ccc(Cl)c(C(F)(F)F)c2)CC2CCC1N2C (stereo not drawn) | · | · | · | 0.7 | ·
CN(C)c1ccc(/C=C/c2cc[n+](C)c3ccccc23)cc1 | 0 | · | -299 | · | ·
O=C1C=CC(=O)C2C1C1(Cl)C(Cl)=C(Cl)C2(Cl)C1(Cl)Cl (stereo not drawn) | 6 | · | -7 | 0.51* | ·
C[C@]12NC(Cc3ccccc31)c1ccccc12 | · | · | · | 0.74 | ·
Cc1cc(O)ccc1Cl | 2 | · | · | · | ·
Cc1ccc(-c2nc(N3CCOCC3)s[n+]2-c2ccccc2)cc1 | 2 | -2 | 0 | 0.51* | -2
C[C@@H]1O[C@@H](O[C@H]2C[C@@H](O)[C@]3(CO)[C@H]4[C@H](O)C[C@]5(C)[C@@H](C6COC(=O)C6)CC[C@]5(O)[C@@H]4CC[C@]3(O)C2)[C@H](O)[C@H](O)[C@H]1O (stereo partly drawn) | 3 | 96* | 11 | · | 98* | AddAB confirm=-3;RecBCD counter=-2;Bact viability=-4
SMILES | phage Ecoli inh | E coli growth-1 | Tat transport | E coli growth-2 | AddAB inh | others
COC(=O)C1=C(c2ccc(S(C)(=O)=O)cc2)CC2CCC1N2C(=O)NC1CC1 (stereo not drawn) | · | · | · | 0.69 | ·
COC(=O)C1=C(c2ccc(F)cc2OCc2ccccc2)CC2CCC1N2C(=O)NCCOc1ccc(OC)cc1 (stereo not drawn) | · | · | · | 0.69 | ·
CCC(C)C(NC(=O)CCCNC(=O)CCC(=O)OC1O[C@H]2OC3(C)CC[C@H]4[C@H](C)CCC(C1C)C24OO3)C(=O)O (stereo partly drawn) | 5 | 4 | 5 | · | 3
CN(C)[C@@H]1C(=O)C(C(N)=O)=C(O)[C@@]2(O)C(=O)C3=C(O)c4c(O)cccc4[C@@](C)(O)C3C[C@@H]12 (stereo partly drawn) | 102* | 100* | 147* | · | 94* | AddAB confirm=101*;RecBCD counter=101*;Bact viability=101*;RecBCD conf=101*;Ecoli viability=102*;AddAB counter=101*
O=[N+]([O-])c1c(Cl)c(Cl)c(Cl)c(Cl)c1Cl | 1 | · | -5 | · | ·
COC(=O)C1=C(c2cccc(OC)c2OC)CC2CCC1N2C(=O)NC1CC1 (stereo not drawn) | · | · | · | 0.68 | ·
CN(C)[C@@H]1C(=O)C(C(N)=O)=C(O)[C@@]2(O)C(=O)C3=C(O)c4c(O)ccc(Cl)c4[C@@](C)(O)[C@H]3C[C@@H]12 | 91* | 81* | 163* | · | 79* | AddAB confirm=99*;RecBCD counter=95*;Bact viability=99*;RecBCD conf=97*;Ecoli viability=102*;AddAB counter=100*
CCN1/C(=C\C=C\C2=[N+](CC)c3ccccc3C2(C)C)C(C)(C)c2ccccc21 | · | 30* | i | 0.53* | 35* | AddAB confirm=51*;RecBCD counter=23*;Bact viability=46*
Cc1[nH]c2ccc(OC(F)(F)F)cc2c1CCNCc1ccc(Cl)cc1 | 2 | · | -9 | 0.5* | ·
CN(C)c1ccc(C=Cc2cc[n+](C)c3ccccc23)cc1 | · | · | · | 0.39* | ·
Oc1c(Cl)c(Cl)c(Cl)c(Cl)c1Cl | 12* | 11* | -1 | 0.47 | 13* | AddAB confirm=10;RecBCD counter=17*;Bact viability=10

From PubChem
